Results filed as inconclusive are left out. The source made the active and inactive calls. Unless noted, calls come from the whole dose curve; as a rule, active = well fitted curve in the direction sought with a large enough effect; inconclusive = small, poorly fitted or top-dose-only effect, or another doubt; inactive = no such curve, though single readings can be large; an effect the other way counts as inactive or inconclusive.
Columns and labels:
[1] = biological target: Cytochrome P450 1A2 (Homo sapiens) (UniProt P05177); assay: p450-cyp1a2 (AID 410; calls by dose curve; note: potency is the fitted concentration of half-maximal effect;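 for activity change, negative = inhibition: -100% = full effect of reference inhibitor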)
In short: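 O-Demethylation of luciferin 6' methyl ether by human CYP1A2 is monitored as luciferase luminescence. Substrate sits at Km (100uM); enzyme is 20nM. Values are scaled to 57 uM furafylline as maximal inhibition.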

[2] = biological target: Glucocorticoid receptor (Homo sapiens) (UniProt P04150); assay: GR-GFP Redistribution (AID 450;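 active = compounds whose dose series gives a full or clear partial fitted curve of increased nuclear translocation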; note: potency is the fitted concentration of half-maximal effect); details: U2OS GR-GFP nuclear translocation, laser cytometry, 2 h
[3] = biological target: Glucocorticoid receptor (Homo sapiens) (UniProt P04150); assay: GR-EFC Redistribution (AID 451; calls by dose curve; note: potency is the fitted concentration of half-maximal effect); details: CHO-K1 GR-EFC translocation, beta-gal luminescence, 2 h
In short: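 Translocation of GR-ED fusion to nuclear EA restores b-gal, read by luminescence after 1 h room-temperature detection. Engineered CHO-K1 biosensor cells, 1,000/well, exposed 2 h at 37 C to titrations up to 46 uM final.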

[4] = biological target: Mitogen-activated protein kinase 10 (Mus musculus) (UniProt Q61831); assay: JNK3 AlphaScreen Assay (AID 530; active = well fitted curve in either direction with a large enough effect, not every such curve was filed as active;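 note: kinase came from lysate of stimulated human HepG2 cells; signal reports phosphorylation of biotinylated GST-cJun 1-79 at Ser73 with 10 µM ATP; % is set by controls: 0 for no effect and ±100 for the full control effect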)
In short: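 qHTS titrations with 15 min compound pre-incubation before adding ATP (10 uM final). Read-out: AlphaScreen of Ser73-phosphorylated biotin-GST-cJun using HepG2 lysate JNK3 activated by IL-1β and TNFα.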

[5] = biological target: 3',5'-cyclic-AMP phosphodiesterase 4B (Homo sapiens) (UniProt Q07343); assay: qHTS Assay for Inhibitors of PDE-IV (AID 607; active = well fitted activation curve with a large enough effect in the main read-out, with a control signal flat, not every such curve was filed as active; note: % of control where 0% means no effect)
In short: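 Live HEK293 cells with a modified cyclic nucleotide-gated (CNG) channel report intracellular cAMP via membrane-potential dye fluorescence (ex 535/em 590 nm). Endogenous PDE-IV was targeted. Compounds were tested at up to 22.9 uM final; RO 20-1724 100 uM served as control.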

[6] = biological target: Cytochrome P450 2C9 (Homo sapiens) (UniProt P11712); assay: qHTS Assay for Inhibitors and Substrates of Cytochrome P450 2C9 (AID 883); note: % is set by controls: 0 for no effect and ±100 for the full control effect; nearly all actives have a fitted effect of over 60% in size
In short: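 Luminescent read-out of deoxyluciferin hydroxylation, normalized to 57uM sulphaphenazole (AC100). Reaction: 10nM enzyme, 100uM Luciferin-H (equal to KM), 25mM KPO4, 10 min compound preincubation, then 60 min with NADPH regeneration, both at 37C.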

[7] = biological target: Ubiquitin carboxyl-terminal hydrolase 1 (Homo sapiens) (UniProt O94782); assay: Inhibitors of USP1/UAF1: Pilot qHTS (AID 504865);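 note: rhodamine fluorescence freed from ubiquitin-rhodamine substrate followed over time; top concentration of the series differs between compounds; % is set by controls: 0 for no effect and ±100 for the full control effect; nearly all actives have a fitted effect of over 35% in size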
In short: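 1nM USP1/UAF1 + cpd, 15 min RT; start w/ Ub-Rho 150nM final; kinetic FL 480/540 nm, 6 reads q60 s. Buffer 50mM HEPES pH 7.8, 0.5mM EDTA, 1mM TCEP, 0.01% Tween-20, 0.1 mg/ml BSA.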

[8] = biological target: DNA dC->dU-editing enzyme APOBEC-3G (Homo sapiens) (UniProt Q9HC16); assay: qHTS for inhibitors of Vif-A3G interactions: Validation (AID 588379); note: 0% is about no effect
In short: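 Yellow fluorescence (Ex 488, Em 500-530) of Vif-coexpressing HeLa A3G-eYFP cells, scanned by Acumen cytometer, reports blocked A3G degradation. Cells plated at 700/well overnight at 37 deg C before compound addition, then a further overnight compound incubation at 37 deg C.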

[9] = Primary qHTS for small molecule stabilizers of the endoplasmic reticulum resident proteome: Secreted ER Calcium Modulated Protein (SERCaMP) assay (AID 1508630); note: % is set by controls: 0 for no effect and ±100 for the full control effect
In short: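 The SH-SY5Y reporter protocol was run at 3 concentrations up to 38.3 uM (primary) or 11 concentrations (follow-up): 16 h compound, 100 nM thapsigargin for 4 h, then extracellular luciferase luminescence.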

[10] = biological target: Lysosomal acid glucosylceramidase (Homo sapiens) (UniProt P04062); assay: Glucocerebrosidase-p2 (AID 348; in the data active = potency below about 10 µM; note: potency is the fitted concentration of half-maximal effect); details: purified GBA, blue fluorogenic substrate, 40 min
In short: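 Normal human glucocerebrosidase (0.2 nM) with blue fluorogenic substrate (80 uM final) in citrate/phosphate pH 5.9 with 10mM sodium taurocholate, 0.01% tween-20; 40 min RT, NaOH/glycine stop; fluorescence Ex 365/Em 440; AC50 from a titration from 0.6 nM upwards.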

[11] = AP1 Signaling Pathway (AID 357; active = well fitted curve in either direction with a large enough effect, not every such curve was filed as active;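 note: ME-180 reporter cells stimulated with EGF at its EC50 level; % is set by controls: 0 for no effect and ±100 for the full control effect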); details: ME-180 AP-1-bla reporter, EGF-induced, beta-lactamase ratio, 5 h; at 7.69 µM (top of the series) unless noted
In short: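 Read-out was the 460nm/530nm emission ratio (excitation 405nm) after CCF4 loading for 2.5 hours at room temperature. Cells carried an AP-1-driven beta-lactamase reporter, were stimulated with EC50 EGF plus compound for 5 hours, and AC50 values came from titrations.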

[12] = NFAT Signaling Pathway (AID 444; active = well fitted curve in either direction with a large enough effect, not every such curve was filed as active;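 note: carbachol stimulus at about its EC50 of 1 µM final; % is set by controls: 0 for no effect and ±100 for the full control effect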); details: Jurkat NFAT-bla M1, carbachol, beta-lactamase ratio, 5 h; at 7.69 µM (top of the series) unless noted
In short: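 Read-out: CCF4 FRET ratio (460 nm/530 nm) after 1 h RT dye loading, used for %activity and AC50 from titration series. Cells: Jurkat NFAT-β-lactamase/M1 line, treated with compound plus 1 uM carbachol for 5 h, 37 °C.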

[13] = Stat Signaling Pathway (AID 446; active = well fitted curve in either direction with a large enough effect, not every such curve was filed as active); details: ME-180 (cervical carcinoma) SIE beta-lactamase reporter, IL-6 stimulated, 5 h; at 7.69 µM (top of the series) unless noted
In short: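 Overnight-plated ME-180 cells bearing a STAT Inducible Element beta-lactamase reporter; 5 h co-exposure to compound and 40 pM IL-6; values normalized to 300 pM IL-6 and 125 nM JAK inhibitor controls.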

[14] = biological target: Cytochrome P450 3A4 (Homo sapiens) (UniProt P08684); assay: qHTS Assay for Inhibitors and Substrates of Cytochrome P450 3A4 (AID 884); note: potency is the fitted concentration of half-maximal effect; nearly all actives have a fitted effect of over 50% in size
In short: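 Luminescent readout of luciferin produced by CYP3A4 (20 nM) dealkylation of Luciferin-PPXE, 25 uM (its KM). NADPH-driven reaction ran 60 min at RT after 10 min compound preincubation; data scaled to 57 uM ketoconazole as 100% inhibition.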

[15] = biological target: Cytochrome P450 3A4 (Homo sapiens) (UniProt P08684); assay: qHTS Assay for Activators of Cytochrome P450 3A4 (AID 885); note: nearly all actives have a fitted effect of over 65% in size
In short: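 Using 20nM recombinant human CYP3A4 in potassium phosphate (200mM), substrate Luciferin-PPXE at 25uM, luminescent luciferin detection followed a 60-min RT NADPH reaction; data scaled to 57 uM ketoconazole.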

[16] = biological target: Cytochrome P450 2C19 (Homo sapiens) (UniProt P33261); assay: qHTS Assay for Inhibitors and Substrates of Cytochrome P450 2C19 (AID 899); note: potency is the fitted concentration of half-maximal effect; nearly all actives have a fitted effect of over 60% in size
In short: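 Luminescence readout of luciferin formed from 10uM Luciferin-H EGE (KM level) by 5 nM CYP2C19 in 50mM KPO4. 60 min NADPH-driven reaction at 37C after 10 min compound preincubation; data scaled to 57uM ketoconazole inhibition.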

[17] = qHTS Assay for Lipid Storage Modulators (AID 1519; calls by dose curve); details: Drosophila S3 cells, BODIPY lipid droplet/cell ratio, laser cytometry, cells loaded with oleic acid
In short: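 Cells seeded at 5,000 per well were treated with compounds over a concentration series and loaded with oleic acid (400 uM, as added). Lipid droplet fluorescence (488 nm excitation, 500-530 nm channel) was read by laser-scanning cytometry and normalized to 20 uM Triacsin C.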

[18] = biological target: Dual specificity protein kinase CLK4 (Homo sapiens) (UniProt Q9HAZ1); assay: qHTS Assay for Inhibitors of CDC-like Kinase 4 (Kinase-Glo Assay) (AID 1770); note: potency is the fitted concentration of half-maximal effect; nearly all actives have a fitted effect of over 65% in size
In short: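 Readout: Kinase-Glo luminescence from ATP left after a 4.5 h room-temperature reaction of 25 nM Clk4 with 100 uM RS peptide and 1 uM ATP (final). Buffer: 25 mM Tris pH 7.5, 10 mM MgCl2.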

[19] = biological target: Dual specificity protein kinase CLK4 (Homo sapiens) (UniProt Q9HAZ1); assay: qHTS Assay for Inhibitors of CDC-like Kinase 4 (ADP-Glo Assay) (AID 1771); note: potency is the fitted concentration of half-maximal effect; nearly all actives have a fitted effect of over 70% in size
In short: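 Compounds are pin-transferred onto substrate mix (100 uM RS peptide, 1 uM ATP), then 25 nM Clk4 is added. After 1 hr at room temperature, ADP-Glo reagent runs 45 min, detection reagent 30 min, then luminescence is read.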

[20] = biological target: Rap guanine nucleotide exchange factor 3 (Homo sapiens) (UniProt O95398); assay: Confirmatory qHTS for antagonist of cAMP-regulated guanine nucleotide exchange factor 3 (EPAC1) (AID 1645880);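 note: plate controls were DMSO only for no effect and full effect of the ATA control for full effect; nearly all actives have a fitted effect of over 55% in size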
In short: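 Released BODIPY-GDP fluoresces less than Rap1-bound BODIPY-GDP; the signal is followed at 480/540 nm at 5-min intervals over 30 min, after 5 min at room temperature. Reactions contain 100 nM EPAC1, 250 nM RAP1B-BODIPY-GDP and 50 uM GDP; results are normalized to ATA and DMSO.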

[21] = biological target: Rap guanine nucleotide exchange factor 3 (Homo sapiens) (UniProt O95398); assay: Confirmatory qHTS for agonist of cAMP-regulated guanine nucleotide exchange factor 3 (EPAC1) (AID 1645881);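 note: EPAC1 catalysed release of BODIPY-GDP from Rap1B seen as fluorescence loss; 100% = effect of cAMP agonist control; nearly all actives have a fitted effect of over 75% in size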
[22] = biological target: Rap guanine nucleotide exchange factor 4 (Homo sapiens) (UniProt Q8WZA2); assay: Confirmatory qHTS for agonist of cAMP-regulated guanine nucleotide exchange factor 4 (EPAC2) (AID 1645884);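 note: nucleotide exchange releases bodipy-GDP from Rap1 and this lowers its fluorescence; % is set by controls: 0 for no effect and ±100 for the full control effect; nearly all actives have a fitted effect of over 65% in size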
[23] = biological target: Rap guanine nucleotide exchange factor 4 (Homo sapiens) (UniProt Q8WZA2); assay: Confirmatory qHTS for antagonist of cAMP-regulated guanine nucleotide exchange factor 4 (EPAC2) (AID 1645885); note: % is set by controls: 0 for no effect and ±100 for the full control effect; nearly all actives have a fitted effect of over 25% in size

Glucocorticoid receptor (Homo sapiens), sequence (P04150 whole entry, looked up, the tested form may be a part): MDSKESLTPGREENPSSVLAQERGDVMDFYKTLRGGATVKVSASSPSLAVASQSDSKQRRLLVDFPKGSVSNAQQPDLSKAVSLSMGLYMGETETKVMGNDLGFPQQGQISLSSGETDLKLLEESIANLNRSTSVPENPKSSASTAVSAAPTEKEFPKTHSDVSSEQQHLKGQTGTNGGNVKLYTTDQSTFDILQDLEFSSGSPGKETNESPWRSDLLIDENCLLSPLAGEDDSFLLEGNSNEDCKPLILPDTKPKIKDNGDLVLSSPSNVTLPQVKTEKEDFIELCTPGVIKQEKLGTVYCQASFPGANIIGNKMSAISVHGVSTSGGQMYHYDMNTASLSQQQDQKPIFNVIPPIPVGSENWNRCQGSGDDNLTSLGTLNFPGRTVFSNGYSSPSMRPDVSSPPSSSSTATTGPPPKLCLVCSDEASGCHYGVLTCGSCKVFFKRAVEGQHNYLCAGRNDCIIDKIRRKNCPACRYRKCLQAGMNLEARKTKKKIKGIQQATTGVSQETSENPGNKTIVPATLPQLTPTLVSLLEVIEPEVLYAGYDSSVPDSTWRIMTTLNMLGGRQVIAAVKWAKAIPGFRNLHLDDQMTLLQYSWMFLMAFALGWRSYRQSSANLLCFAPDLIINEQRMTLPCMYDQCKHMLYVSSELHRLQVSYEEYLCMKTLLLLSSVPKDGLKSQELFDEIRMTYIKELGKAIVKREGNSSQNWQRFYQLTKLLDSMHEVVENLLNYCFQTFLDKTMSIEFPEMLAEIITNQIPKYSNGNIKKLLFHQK
Cytochrome P450 3A4 (Homo sapiens), sequence (P08684 whole entry, looked up): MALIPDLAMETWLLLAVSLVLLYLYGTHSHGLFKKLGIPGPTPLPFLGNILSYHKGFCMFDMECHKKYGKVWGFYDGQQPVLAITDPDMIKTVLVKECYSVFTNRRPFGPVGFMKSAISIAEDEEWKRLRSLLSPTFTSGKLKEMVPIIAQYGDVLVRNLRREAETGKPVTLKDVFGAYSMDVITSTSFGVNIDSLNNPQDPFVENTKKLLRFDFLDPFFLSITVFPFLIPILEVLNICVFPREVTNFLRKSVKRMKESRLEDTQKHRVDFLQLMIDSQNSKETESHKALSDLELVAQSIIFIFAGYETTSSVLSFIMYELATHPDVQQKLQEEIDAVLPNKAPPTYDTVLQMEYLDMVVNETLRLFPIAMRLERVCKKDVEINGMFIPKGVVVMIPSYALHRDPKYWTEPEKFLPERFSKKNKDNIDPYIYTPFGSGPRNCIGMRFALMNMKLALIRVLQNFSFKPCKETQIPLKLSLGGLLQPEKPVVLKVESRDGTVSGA
Rap guanine nucleotide exchange factor 4 (Homo sapiens), sequence (Q8WZA2 whole entry, looked up): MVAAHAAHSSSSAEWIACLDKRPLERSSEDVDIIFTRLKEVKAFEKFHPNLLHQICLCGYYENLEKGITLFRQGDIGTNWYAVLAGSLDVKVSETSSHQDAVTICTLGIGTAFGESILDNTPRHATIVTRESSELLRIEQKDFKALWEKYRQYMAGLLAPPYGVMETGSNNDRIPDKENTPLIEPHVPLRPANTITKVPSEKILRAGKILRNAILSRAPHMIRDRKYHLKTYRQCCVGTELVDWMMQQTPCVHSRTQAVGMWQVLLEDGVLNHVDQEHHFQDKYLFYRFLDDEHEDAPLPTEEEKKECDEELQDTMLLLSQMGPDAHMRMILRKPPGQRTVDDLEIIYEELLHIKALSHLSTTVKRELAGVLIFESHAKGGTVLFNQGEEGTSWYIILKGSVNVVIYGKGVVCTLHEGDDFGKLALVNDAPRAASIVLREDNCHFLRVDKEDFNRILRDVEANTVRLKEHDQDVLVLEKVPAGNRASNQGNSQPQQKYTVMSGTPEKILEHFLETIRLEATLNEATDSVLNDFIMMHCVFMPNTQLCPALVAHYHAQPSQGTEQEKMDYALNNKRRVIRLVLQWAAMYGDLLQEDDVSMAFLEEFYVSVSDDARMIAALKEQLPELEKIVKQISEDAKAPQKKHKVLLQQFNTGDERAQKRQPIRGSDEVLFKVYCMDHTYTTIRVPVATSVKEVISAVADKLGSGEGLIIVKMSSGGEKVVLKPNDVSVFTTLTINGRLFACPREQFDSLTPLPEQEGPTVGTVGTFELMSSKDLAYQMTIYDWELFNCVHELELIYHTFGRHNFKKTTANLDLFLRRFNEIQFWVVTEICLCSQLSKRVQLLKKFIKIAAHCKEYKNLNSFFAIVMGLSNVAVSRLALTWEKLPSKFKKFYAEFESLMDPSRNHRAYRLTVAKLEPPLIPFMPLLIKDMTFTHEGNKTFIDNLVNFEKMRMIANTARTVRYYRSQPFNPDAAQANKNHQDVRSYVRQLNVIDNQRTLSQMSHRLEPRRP
Cytochrome P450 1A2 (Homo sapiens), sequence (P05177 whole entry, looked up): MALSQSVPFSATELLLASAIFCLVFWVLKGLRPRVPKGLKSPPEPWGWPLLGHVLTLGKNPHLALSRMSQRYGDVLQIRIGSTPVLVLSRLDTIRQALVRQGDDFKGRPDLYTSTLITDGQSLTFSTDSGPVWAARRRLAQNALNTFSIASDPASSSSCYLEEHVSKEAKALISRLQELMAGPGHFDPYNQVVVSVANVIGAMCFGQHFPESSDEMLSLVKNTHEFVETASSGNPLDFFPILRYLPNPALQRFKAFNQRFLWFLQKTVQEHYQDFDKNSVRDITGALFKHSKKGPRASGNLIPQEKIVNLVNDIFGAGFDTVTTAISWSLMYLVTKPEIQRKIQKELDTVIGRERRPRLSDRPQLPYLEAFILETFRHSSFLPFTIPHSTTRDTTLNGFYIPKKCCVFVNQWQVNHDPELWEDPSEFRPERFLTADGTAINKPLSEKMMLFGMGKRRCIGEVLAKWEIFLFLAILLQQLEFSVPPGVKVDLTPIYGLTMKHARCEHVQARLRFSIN
Ubiquitin carboxyl-terminal hydrolase 1 (Homo sapiens), sequence (O94782 whole entry, looked up): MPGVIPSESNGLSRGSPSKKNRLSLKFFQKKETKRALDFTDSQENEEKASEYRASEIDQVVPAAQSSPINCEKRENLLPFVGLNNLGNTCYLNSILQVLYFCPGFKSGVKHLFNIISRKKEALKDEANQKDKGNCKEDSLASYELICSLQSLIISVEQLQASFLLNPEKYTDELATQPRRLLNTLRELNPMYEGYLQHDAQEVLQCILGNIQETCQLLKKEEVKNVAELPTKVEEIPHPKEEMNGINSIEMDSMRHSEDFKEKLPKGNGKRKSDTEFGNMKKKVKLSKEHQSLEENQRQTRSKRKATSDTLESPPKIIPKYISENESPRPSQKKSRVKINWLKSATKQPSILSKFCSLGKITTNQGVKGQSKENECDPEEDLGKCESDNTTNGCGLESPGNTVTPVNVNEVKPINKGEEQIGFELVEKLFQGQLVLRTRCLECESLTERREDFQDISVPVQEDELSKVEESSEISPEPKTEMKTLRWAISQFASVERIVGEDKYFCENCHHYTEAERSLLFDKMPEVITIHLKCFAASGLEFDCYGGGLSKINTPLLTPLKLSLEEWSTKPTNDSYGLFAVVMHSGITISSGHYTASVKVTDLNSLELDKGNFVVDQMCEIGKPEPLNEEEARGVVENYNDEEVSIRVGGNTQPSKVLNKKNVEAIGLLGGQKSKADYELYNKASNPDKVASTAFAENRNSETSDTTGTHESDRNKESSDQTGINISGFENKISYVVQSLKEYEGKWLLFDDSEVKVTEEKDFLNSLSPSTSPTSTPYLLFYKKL
Dual specificity protein kinase CLK4 (Homo sapiens), sequence (Q9HAZ1 whole entry, looked up): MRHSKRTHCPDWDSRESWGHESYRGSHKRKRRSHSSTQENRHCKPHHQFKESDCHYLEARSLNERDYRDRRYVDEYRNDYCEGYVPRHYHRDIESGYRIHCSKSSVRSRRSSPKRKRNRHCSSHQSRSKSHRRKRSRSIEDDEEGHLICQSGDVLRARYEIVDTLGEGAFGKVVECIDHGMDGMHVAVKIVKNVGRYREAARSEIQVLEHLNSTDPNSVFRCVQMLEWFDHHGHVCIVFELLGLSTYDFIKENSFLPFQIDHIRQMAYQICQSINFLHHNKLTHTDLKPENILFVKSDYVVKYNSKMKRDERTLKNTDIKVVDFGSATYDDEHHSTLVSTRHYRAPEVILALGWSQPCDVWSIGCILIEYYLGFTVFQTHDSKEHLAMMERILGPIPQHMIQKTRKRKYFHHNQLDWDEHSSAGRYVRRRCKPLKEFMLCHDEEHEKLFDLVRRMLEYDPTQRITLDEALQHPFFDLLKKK
Rap guanine nucleotide exchange factor 3 (Homo sapiens), sequence (O95398 whole entry, looked up): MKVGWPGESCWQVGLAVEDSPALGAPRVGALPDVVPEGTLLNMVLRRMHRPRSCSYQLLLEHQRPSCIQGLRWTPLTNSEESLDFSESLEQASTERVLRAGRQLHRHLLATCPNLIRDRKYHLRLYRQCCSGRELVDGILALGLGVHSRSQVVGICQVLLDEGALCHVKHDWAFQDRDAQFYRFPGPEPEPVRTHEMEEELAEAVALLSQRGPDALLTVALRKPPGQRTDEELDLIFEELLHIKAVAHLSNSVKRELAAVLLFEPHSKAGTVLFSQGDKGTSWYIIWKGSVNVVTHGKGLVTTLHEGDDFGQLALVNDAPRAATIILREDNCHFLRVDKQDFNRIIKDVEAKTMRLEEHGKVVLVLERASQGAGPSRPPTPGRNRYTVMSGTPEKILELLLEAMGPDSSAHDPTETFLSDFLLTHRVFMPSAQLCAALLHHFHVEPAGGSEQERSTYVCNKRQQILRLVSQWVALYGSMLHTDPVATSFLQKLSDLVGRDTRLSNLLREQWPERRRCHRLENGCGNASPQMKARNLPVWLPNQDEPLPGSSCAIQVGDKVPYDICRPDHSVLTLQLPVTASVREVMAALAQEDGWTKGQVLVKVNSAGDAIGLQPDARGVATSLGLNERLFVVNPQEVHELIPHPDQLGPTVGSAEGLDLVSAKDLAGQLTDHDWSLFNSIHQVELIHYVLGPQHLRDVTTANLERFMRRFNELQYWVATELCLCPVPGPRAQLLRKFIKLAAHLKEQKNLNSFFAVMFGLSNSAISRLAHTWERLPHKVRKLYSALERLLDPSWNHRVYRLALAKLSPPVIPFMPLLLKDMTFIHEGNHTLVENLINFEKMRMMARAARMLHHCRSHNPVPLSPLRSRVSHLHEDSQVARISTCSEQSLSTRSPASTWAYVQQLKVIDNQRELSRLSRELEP

N[C@@H](C(=O)O)c1ccc(O)c(C(=O)O)c1
inactive: Potency [1] | Potency [2] > 46 µM | Potency [3] > 46 µM | Potency [4] | Potency [5] | Potency [6] | Potency [7] | outcome [8] | outcome [9]

Cc1ccccc1-c1ccc2ncnc(N(C)C)c2c1
active: Potency [1] 0.631 µM | Potency [14] 3.16 µM | Potency [16] 7.94 µM | Potency [18] 15.8 µM | Potency [19] 28.2 µM
-2.12%: max response ([17]; measured here: cell count channel max response)
-3.73%: max response ([17]; measured here: lipid channel max response)
inactive: Potency [10] > 11.4 µM | activity change, negative = inhibition [11] 13.7% | activity change, negative = inhibition [12] 7.63% | activity, negative = inhibition [13] -4.62% | Potency [2] > 46 µM | Potency [3] > 46 µM | Potency [4] | Potency [15] | activity change, negative = inhibition ([17]; at 57.5 µM (top of the series)) 1.72% | Potency [7] | Potency [20] | Potency [21] | Potency [22] | Potency [23]

— PubChem BioAssay (NCATS)
